# POLI inh = inhibitors of human DNA polymerase iota | Q9UNA4 | Pol iota fluorescent replication assay, 10 min | Potency, µM (series often up to 115 µM), for inactives: at the highest dose activity, negative = inhibition, usual class: inhibitors | 390,000 tested, 1% active | AID 588590
#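 Pol iota at 10 nM preincubated 15 min with compounds at room temperature; reaction started with fluorescent substrate, 50 nM final. Fluorescence read kinetically at 0 and 10 min; buffer-only wells as negative control.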
# FEN1 inhibitor = inhibitors of human flap endonuclease 1. 390,000 tested, 0.35% active. P39748. Potency, µM (highest dose often 114 µM), without a hit: at the highest dose activity change, negative = inhibition, hits mostly inhibitors. Recombinant FEN1 flap cleavage, fluorescence, 15 min; also: % is scaled to controls: 0 for no effect and ±100 for the full control effect; nearly all actives have a fitted effect of over 65% in size
# Target sequence (P39748 whole entry, looked up): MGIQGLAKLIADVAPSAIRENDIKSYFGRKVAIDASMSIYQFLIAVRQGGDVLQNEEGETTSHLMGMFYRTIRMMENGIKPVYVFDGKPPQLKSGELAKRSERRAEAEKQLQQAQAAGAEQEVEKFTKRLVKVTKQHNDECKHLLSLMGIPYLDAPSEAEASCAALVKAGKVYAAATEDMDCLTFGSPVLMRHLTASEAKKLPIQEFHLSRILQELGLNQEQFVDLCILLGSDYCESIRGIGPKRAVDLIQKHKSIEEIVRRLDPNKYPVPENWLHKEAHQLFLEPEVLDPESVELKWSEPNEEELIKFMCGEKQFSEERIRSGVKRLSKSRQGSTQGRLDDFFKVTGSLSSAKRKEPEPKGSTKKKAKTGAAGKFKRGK
#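 With each library titrated from low to high concentration, compounds met 10 nM FEN1 for 15 min at room temperature before 50 nM substrate was added; readings at 0 and 15 min fed four-parameter Hill curve fits.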
# Pol beta inh = inhibitors of human DNA polymerase beta | Potency, µM (highest dose often 114 µM), for the others: at the highest dose activity change, negative = inhibition, most hits filed as inhibitors | AID 485314 | P06746 | Pol beta primer extension/strand displacement, fluorescence kinetic | 340,000 tested, 1.3% active; also: % is scaled to controls: 0 for no effect and ±100 for the full control effect
#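 Values derive from four-parameter Hill fits of normalized kinetic data: reads at 0 and 10 min following addition of 50 nM substrate to 10 nM Pol beta preincubated 15 min with compound.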
# POLK inh = DNA polymerase kappa (human) inhibition. Potency, µM (doses to about 107 µM), for inactives: at the highest dose activity, negative = inhibition, hits mostly inhibitors. purified Pol kappa, fluorescent DNA synthesis assay, 10 min. AID 588579. 400,000 tested, 0.53% active; also: % is scaled to controls: 0 for no effect and ±100 for the full control effect
#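 Readout: fluorescence, taken kinetically at 0 and 10 min. Conditions: 10 nM Pol kappa, 15 min RT compound preincubation, 50 nM substrate final. Controls: enzyme-free buffer wells.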
# WRN helicase inh = WRN helicase (human) inhibition | Q14191 | WRN helicase unwinding, fluorescent forked duplex, kinetic | Potency, µM (series often up to 114 µM), for inactives: at the top dose activity change, negative = inhibition, most hits filed as inhibitors | 360,000 tested, 0.46% active; also: % is scaled to controls: 0 for no effect and ±100 for the full control effect; nearly all actives have a fitted effect of over 55% in size
#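 Kinetic fluorescence helicase assay: unwinding of a quenched forked DNA duplex (100 nM final) with 2 mM ATP final raises red fluorescence (525/598 nm). Compounds sat 15 min at room temperature with 20 nM WRN beforehand.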
# POLH inh = DNA polymerase eta (human) inhibition; Potency, µM (doses to about 114 µM), for inactives: top-dose activity change, negative = inhibition, actives largely listed as inhibitors; recombinant Pol eta, fluorescent DNA replication assay; 390,000 tested, 1.2% active; Q9Y253; also: % is scaled to controls: 0 for no effect and ±100 for the full control effect
#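 Pol eta (10 nM) was preincubated with compounds for 15 min at room temperature, after which fluorescent replication substrate (50 nM final) was added to start the reaction. Fluorescence was read kinetically at 0 and 10 min.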
# Active calls of the source: *; ? = inconclusive; · = no result given; ! = not confirmed by another sample; [ ] = another dose, or the depositor's remark. An excerpt weighted towards active compounds, which were near 2.4% of everything screened. Calls follow the shape of the dose curve; as a rule, active = well fitted curve in the direction sought with a large enough effect; inconclusive = small, poorly fitted or top-dose-only effect, or another doubt; inactive = no such curve, though single readings can be large; an effect the other way counts as inactive or inconclusive. Potency is read from the fitted curve at half-maximal effect.
SMILES,POLI inh,FEN1 inhibitor,Pol beta inh,POLK inh,WRN helicase inh,POLH inh
CC1=CC(=O)c2ccccc2C1=O,?,1%,-1%,9%,7%,?
COc1ccccc1-c1nn2c(-c3ccco3)nnc2s1,?,-30%,14µM*,-15%,-16%,-10%
COc1cc2ncnc(N3CCN(C(=O)Nc4ccc(Oc5ccccc5)cc4)CC3)c2cc1OC,16%,-1%,·,-18%,·,·
O=C(COC(=O)c1ccc(Br)o1)NCc1ccc2c(c1)OCO2,7%,-1%,·,-8%,-1%,-6%
CCc1ccc(N2C(=O)CC(N(CC3CCCO3)C(=O)/C=C/C(=O)O)C2=O)cc1 (centres undefined),-3%,9%,45µM*,-15%,-10%,?
Cc1ccc(N(C)C(=O)Cn2ncc3c([nH]c4ccccc43)c2=O)cc1C,7%,-8%,4%,-4%,·,-8%
Cc1ccc(-c2csc3nc(SCC(=O)Nc4ccc(Cl)c(C(=O)O)c4)[nH]c(=O)c23)cc1,?,-17%,?,-40%,?,40µM*
O=C1c2ccc(Oc3ccc([N+](=O)[O-])cc3)cc2C(=O)N1CCO,174%,1%,34%,-3%,6%,-18%
COc1cc(/C=C2\C(=N)N3N=C(S(C)(=O)=O)SC3=NC2=O)cc(OC)c1OCCOc1cccc(C)c1,93%,-8%,?,-8%,-33%,?
CCCCCCCCCCCCCCCC[N+](C)(C)CC,19%,21%,·,-7%,-11%,89µM*
C#CCOCCOCCOCCNc1nc(N2CCN(C(=O)[C@H]([C@@H](C)CC)n3cc([C@@H](N)CC(C)C)nn3)CC2)nc(N2CCN(C(=O)[C@H](CCCCN)n3cc([C@@H](N)CC(C)C)nn3)CC2)n1,14µM*,-4%,44%,-18%,-1%,-8%
O=C(Nc1ncnc2sc3c(c12)CCCCC3)c1ccco1,-4%,4%,7%,-8%,2%,22µM*
O=C(CSc1nc2ccccc2s1)NC(=O)NCc1ccco1,-13%,-12%,22µM*,-25%,-9%,-7%
CCOc1ccccc1CNC(=O)c1[nH]c2ccccc2c1Sc1ccccc1,32%,-17%,-12%,-19%,·,-22%
COc1ccc(-c2cn3nc(N4CCCC(C(=O)Nc5cc(C)ccc5C)C4)sc3n2)cc1 (centres undefined),-4%,-11%,22%,-9%,·,?
O=C(CCN1C(=O)/C(=C/c2ccc(F)cc2)SC1=S)Nc1cc([N+](=O)[O-])ccc1O,?,-2%,45µM*,-9%[60.1 µM],-4%,0%
CCN(C(=O)CSc1nnc(-c2cc(OC)c(OC)c(OC)c2)o1)c1ccccc1,?,-20%,10µM*,?,·,2%
CN(C)c1ccc(C(I)C(I)c2ccnc3ccccc23)cc1 (centres undefined),-7%,79µM*,·,-2%,·,·
CCOc1ccc(NC(=O)N2CC=C(c3c[nH]c4ccccc34)CC2)cc1,-2%,-4%,-17%,-8%,·,-14%
CCN(C(=O)c1cnc2ccc(C)cn2c1=O)c1ccccc1,3%,19%,20%,1%,·,3%
Cc1cccc(/C=C/C(=O)c2ccc([N+](=O)[O-])o2)c1,11µM*,2%,·,13%,-5%,?
O=C(CSc1n[nH]c(-c2ccccc2)n1)NC(=O)NCc1ccco1,45µM*,-1%,35µM*,?,-21%[57.1 µM],?
COc1ccc(NC(=O)c2ccco2)cc1NC(=O)COc1ccc(Cl)cc1C,-4%,-9%,?,-11%,·,79µM*
Oc1c(N=Nc2ccccn2)ccc2ccccc12,49%,?,-1%,0%,56µM*,-26%
C/C(=N\NC(=O)c1cc2ccccc2cc1O)c1cc2ccccc2o1,22µM*,-3%,7.1µM*,79µM*,?,56µM*

# Bioassay records from PubChem BioAssay.
